Bioassay records deposited in PubChem BioAssay by several laboratories.
A selection: hits, their analogues and other compounds. The true share with any hit is near 2.7%.
CF NFkB inh = inhibitors of cystic fibrosis induced NF-kB. KKLEB NF-kB-GFP reporter, PAF-induced, GFP fluorescence overnight. hit rate 0.86% among 360,000. inhibition, % at 5 µM. AID 588850;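 active means at least 50% inhibition at 5 µM, scaled per plate between neutral and stimulator controls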;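 further: PAF is a Pseudomonas aeruginosa culture filtrate used as stimulus; plate controls were PAF-stimulated DMSO wells for no effect and unstimulated DMSO wells for full effect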
Peg3 prom inh = reduces Peg3 promoter-driven luciferase expression in HeLa; HeLa PEG-Prom luciferase reporter, luminescence, overnight; inhibition, % at 20 µM; hit rate 1.7% among 360,000;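 active means inhibition of at least 50% at 20 µM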
Shn3 3UTR inh = reduces Shn3 3'UTR luciferase signal in osteoblasts; Clone20 osteoblast Shn3 3'UTR firefly luciferase, 24 h; inhibition, % at 12.5 µM; hit rate 0.52% among 360,000; AID 588674;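 active means mean inhibition of at least 75% with every replicate also reaching 75%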;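 further: 0% = median of neutral control wells and 100% = pilot-screen positive control compound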
KKLEB cytotox = counter-screen for CF NF-kB inhibitors: cytotoxicity | KKLEB CF airway cells viability, ATPlite luminescence, overnight; active compounds read low; cells stimulated with P. aeruginosa culture filtrate | activity change (cytotoxicity), % at 5 µM | hit rate 0.36% among 360,000 | AID 602141;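 active means corrected activity change at or below -50% at 5 µM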
HIF-2a inh = inhibitors of HIF-2a; hit rate 0.72% among 360,000; 786-0 RCC cells HIF-2a reporter, luciferase luminescence, overnight; AID 624352; inhibition, % at 18.8 µM;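 active means inhibition of the luminescence signal of 40% or more relative to plate controls, in a single-dose primary screen at 18.75 µM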
MITF TRPM1 inh = reduces MITF-dependent TRPM1 promoter luciferase signal | SK-MEL-5 TRPM1 promoter luciferase, 24 h | inhibition, % at 12.5 µM | hit rate 0.83% among 330,000;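 active means mean inhibition across replicates of 60% or more, whatever share of single replicates reaches that level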
* = called active by the depositor; ? = inconclusive; . = no result shown.

SMILES	CF NFkB inh	Peg3 prom inh	Shn3 3UTR inh	KKLEB cytotox	HIF-2a inh	MITF TRPM1 inh
NC(Cc1ccc(C(F)(F)F)cc1)c1csc(Nc2nccc(C(F)(F)F)n2)n1 (stereo unspecified)	-4.1	92.4*	-10.6	-9.8	15.1	.
CC(C)NC(=O)c1cccc2c(-c3ccc(F)c(F)c3)coc12	5.6	-70.6	-8.1	-10.9	-129.6	.
COc1cccc(C(=O)N/N=C(/c2ccccc2)c2ccccn2)c1	3.5	86.4*	79.0	15.8	-15.4	66.1*
O=C(Nc1nnc(-c2ccc(F)cc2)s1)Nc1ccccc1F	-27.5	-32.5	-54.5	15.6	-9.5	.
Cn1nc(C(C)(C)C)cc1C(=O)N1CCCCC1c1cc(C(=O)NCc2ccc(F)cc2)no1 (stereo unspecified)	8.6	10.5	74.4	-5.5	9.5	.
COc1ccc(C)cc1NC(=O)NC1CCCc2ccccc21 (stereo unspecified)	10.8	54.5*	11.7	2.5	11.0	10.3
CCNC(=O)C1(C)CCN1C(=O)CCc1cccc(Cl)c1 (stereo unspecified)	1.7	2.0	-3.7	4.9	2.0	.
CCCCN1CC(COCc2ccccc2)Oc2cccc(OCc3ccc(OC)cc3)c2S1(=O)=O (stereo unspecified)	16.4	15.2	34.5	5.6	18.7	.
COC(=O)C1=CN(c2cccc(OCc3ccccc3)c2)C(N)=C(C#N)C1c1cccc(OC)c1OC (stereo unspecified)	.	.	.	.	2.8	.
O=C(Nc1nc(-c2ccccn2)cs1)c1ccc(-c2ccccc2F)o1	-26.0	68.5*	19.4	-9.6	-88.5	-11.7
COc1ccc(-c2cc(C(=O)N3CCN(c4ccccn4)CC3)c3ccccc3n2)cc1	15.7	-47.0	-89.6	-60.7*	-195.1	-31.3
N#Cc1nc(Nc2cccc(Cl)c2)c2ncn(C3CCCC3)c2n1	50.6*	-181.5	-9.0	-53.8*	-150.5	-12.6
CCOC(=O)/C=C/C(=O)Nc1ccc(Oc2ccccc2)cc1	-34.8	53.9*	2.2	-4.9	33.6	6.9
COc1ccccc1C#CC1=CC(=O)CC(C)(C)C1	-26.1	-52.6	-35.1	9.0	-42.0	.
Cc1cc(O)c(-c2cc(C(=O)Nc3ccc(S(=O)(=O)N4CCOCC4)cc3)[nH]n2)cc1C	5.3	59.6*	30.4	9.1	-3.7	7.9
COc1cccc(Nc2nc(C(N)CC(C)C)cs2)n1 (stereo unspecified)	-17.4	11.6	15.0	-8.2	-1.3	.
NC(Cc1ccc(Cl)cc1)c1csc(Nc2cc(Oc3ccccc3)ncn2)n1 (stereo unspecified)	19.8	108.4*	32.8	-6.4	-0.4	.
CN1CCN(C(=O)CCN2C(=O)/C(=C/c3cccc(Br)c3)SC2=S)CC1	28.4	76.9*	-64.6	10.1	7.6	26.6
N#C/C(N=Nc1ccccc1O)=N\Nc1ccccc1O	-46.3	66.6*	34.5	0.6	-70.7	69.1*
O=c1nc(N/N=C/c2ccccn2)cn[nH]1	12.9	37.2	?	-2.3	17.9	?
CCCCCCCNC(=O)C1(CC2CC(c3ccc(Cl)cc3)=NO2)CCN(C(=O)Cc2ccc(F)cc2)CC1 (stereo unspecified)	14.8	19.1	9.4	-23.0	13.7	-3.7
NCC(O)COCCC12CC3CC(CC(C3)C1)C2 (stereo unspecified)	10.0	-1.0	3.4	-3.6	11.1	4.0
Cc1ccc(/C=C/c2nc3ccccc3c(=O)[nH]2)cc1	-3.0	2.9	10.3	-68.7*	-217.0	21.9
CC(C)C[C@@H]1Cc2[nH]c(=S)[nH]c(=O)c2[C@H](C)O1	.	.	.	.	5.1	.
COc1ccc(-c2nn(-c3ccccc3)cc2/C=N/NC(=O)c2ccc(Br)o2)cc1	-24.8	89.6*	15.8	14.4	-141.0	62.7*
SMILES	CF NFkB inh	Peg3 prom inh	Shn3 3UTR inh	KKLEB cytotox	HIF-2a inh	MITF TRPM1 inh
O=C(Nc1cccc(Cl)c1)c1csc([C@H]2C[C@H](O)[C@@H](CO)O2)n1	-5.8	-257.0	-60.9	-9.3	-230.6	.
Oc1ccc(NC(=S)N=Nc2c(O)[nH]c3ccc(Br)cc23)cc1	43.6	39.7	-3.0	-16.0	3.9	40.4
O=C(/C=C/c1ccc(Br)cc1)c1ccco1	27.0	90.2*	16.6	-9.2	-50.9	-6.2
Cc1cc(N2CCN(C)CC2)nc2ccc(NC(=S)N3CCN(c4cccc(Cl)c4)CC3)cc12	-4.8	-12.0	8.2	0.2	11.9	14.7
On1ccccc1=S	-8.8	100.4*	83.5	0.8	10.8	74.8*
COc1ccc(C(O)c2nc(-c3cccc(C(F)(F)F)c3)cs2)cc1 (stereo unspecified)	-33.3	9.8	4.7	8.4	-9.8	.
COc1cc(C(=O)N/N=C(\C)c2ccccn2)cc(OC)c1OC	-0.8	57.7*	-3.2	15.4	-3.5	39.0
CC(O)(c1ccccc1)c1nc(-c2ccncc2)cs1 (stereo unspecified)	1.6	-3.7	18.7	-3.6	8.3	.
Cc1cc([N+](=O)[O-])ccc1NC(=O)c1ccco1	-10.4	1.8	-23.2	4.1	9.6	-2.9
Cc1ccc(S(=O)(=O)n2ccc3c(OCCOCCNCc4ccc(F)cc4)cccc32)cc1	30.0	95.6*	76.6	-34.3	24.6	32.5
O=C(/C=C/c1ccccc1[N+](=O)[O-])c1ccc(F)cc1	6.0	106.8*	17.0	2.9	-121.8	-2.3
O=C(Cc1ccc(Cl)cc1)c1c[nH]c(C(=O)NCc2cccnc2)c1	31.4	102.4*	0.0	-43.7	21.1	9.4
Cc1cccnc1C(NC(=O)C1CCN(Cc2cn(C)c3ccccc23)CC1)c1ccc(Cl)cc1 (stereo unspecified)	34.1	105.3*	7.1	-26.1	2.3	.
CC1(C(=O)Nc2cnc3ccccc3c2)CCN1Cc1ccc(-c2ccccc2)o1 (stereo unspecified)	-1.0	-7.0	-55.5	14.3	-47.6	.
Nc1ccc(N(c2ccccc2)c2ccc(N)cc2)cc1	87.0*	10.9	17.0	-18.9	11.2	58.0
COc1ccc(-c2nn(-c3ccccc3)cc2/C=N/N=C(N)N)cc1OC	12.5	104.0*	-1.1	-14.0	15.2	94.4*
COc1cc(C2C3=C(COC3=O)Oc3cc4c(cc32)OCO4)cc(OC)c1OC(C)=O (stereo unspecified)	66.7*	-36.8	15.1	-34.1	13.8	55.2
Nc1ncnc2c1ccn2[C@H]1CN(Cc2ccc3c(c2)OCO3)C[C@@H](COC(=O)c2ccccc2)O1	4.9	0.8	8.1	-2.9	8.0	.
COC(=O)[C@@H]1[C@@H](C#N)C2(c3ccccc3-c3ccccc32)N(c2ccc(Cl)cc2)N1C#N	10.2	109.8*	60.5	-6.7	63.6*	37.8
COc1cccc(NC(=O)CSc2nc3c(sc4ccccc43)c(=O)n2CCCN2CCCC2)c1	-5.5	94.3*	-39.2	-14.5	-27.8	98.2*
COC(=O)Nc1nc2ccc(C(=O)c3cccs3)cc2[nH]1	60.2*	-157.7	-30.6	9.3	-79.3	21.1
